The structures appear in SMILES notation. In all, about 320,000 compounds went through this assay and about 2,100 (0.66%) were called active. Roughly 53% stayed inconclusive and do not appear here. Calls follow the shape of the dose curve; as a rule, active = well fitted inhibition curve with a large enough effect in the signal ratio, with a control signal flat (not every such curve was filed as active); inconclusive = small, poorly fitted or top-dose-only effect, or effect the other way, or a change in a side signal; inactive = flat fitted curve, though single readings scatter; the % refers to the signal ratio. The full list was thinned out, with actives kept by preference.
Potency is read from the fitted curve at half-maximal effect.

A short description of this assay: qHTS Assay for Lipid Storage Modulators in Drosophila S3 Cells.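 As to cell number change: cells counted by Cell Tracker Red CMTPX staining in the red channel.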 As to lipid storage change, negative = inhibition: % is scaled to controls: 0 for no effect and ±100 for the full control effect. As to conditions: BODIPY lipid droplet fluorescence, 18-24 h, cells fed with added oleic acid; cell number change: measured here: cell count max response; series mostly up to 46.1 µM; lipid storage change, negative = inhibition: at the top concentration. In short, it runs like this: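 Drosophila S3 cells loaded with oleic acid (400 uM, as added) and compounds at several concentrations; lipid droplets imaged by 488-nm laser-scanning cytometry, 500–530 nm intensity and object ratio to cell channel. Percent activity normalized to 20 uM Triacsin C.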
Background: In qHTS, concentration-response curves come from the screen itself.
As for `CCOC(=O)C1=C(C)NC2=C(C(=O)c3ccccc32)C1c1cccc2ccccc12` (configuration not stated), the Potency is 16.4 µM (active) and the cell number change is -15.2%.

With `NC(=O)CCC(=O)N1CCCC(C(=O)c2ccc3c4c(cccc24)CC3)C1` (configuration not stated), the “lipid storage change, negative = inhibition” value is 3.16% (inactive) and the cell number change was 12.7%.

On to `Cc1ccc(NC(=O)CNc2cccc(S(=O)(=O)N3CCCCC3)c2)cc1F`, for which the Potency is 1.46 µM (active).

Take `CC(=O)CC(=O)Nc1cccc2c1CCCC2`: the Potency is 0.58 µM (active) and the cell number change is 2.07%.

With `CC(CNC(=O)CCC(=O)N1CCOc2ccccc21)c1ccccc1` (configuration not stated), the “lipid storage change, negative = inhibition” value is -12.8% (inactive) and the cell number change worked out at 5.19%.

Regarding `O=C(NCCNC(=O)c1ccccc1Br)c1ccccc1Br`, the “lipid storage change, negative = inhibition” value is 5.24% (inactive) and the cell number change was 13.7%.

For the compound `O=C1CSC(c2ccccc2)N1CC(O)c1ccc([N+](=O)[O-])cc1` (configuration not stated), the “lipid storage change, negative = inhibition” value was 4.81% (inactive) and the cell number change was determined as 14%.

For `COc1ccc(C/C(N)=N/n2cnnc2)cc1Cl`, the compound was called inactive.

For the compound `CCC(=O)Nc1ccc(/C=C(\C(C)=O)C(=O)c2ccccc2)cc1`, the “lipid storage change, negative = inhibition” value is -21.8% (inactive) and the cell number change was determined as -16.8%.

With `CCOC(=O)C1=C(COC(=O)c2cc(OC)c(OC)c(OC)c2)NC(=O)NC1C` (configuration not stated), the “lipid storage change, negative = inhibition” value was 4.7% (inactive) and the cell number change was found to be -11.6%.

As for `O=C(NCC(c1ccco1)N1CCOCC1)c1ccc(F)c(F)c1` (configuration not stated), the “lipid storage change, negative = inhibition” value is 6.58% (inactive) and the cell number change was determined as 3.3%.

Turning to `O=C(Nc1cccc(F)c1)c1cccc(S(=O)(=O)N2CCOCC2)c1`, the “lipid storage change, negative = inhibition” value is -3.69% (inactive) and the cell number change worked out at -12.5%.

Take `Fc1ccc(-c2csc(-c3ccncc3)n2)cc1`: the “lipid storage change, negative = inhibition” value is 4.09% (inactive) and the cell number change was found to be 8.89%.

As to `Cc1nc2c(sc(=S)n2Cc2ccco2)c(=O)n1CC(=O)Nc1ccc(F)cc1`, the Potency is 16.4 µM (active) and the cell number change is 20.2%.

In the case of `CCc1ccc(C(=O)Nc2ccc3c(c2)n(C)c(=O)n3C)cc1`, the “lipid storage change, negative = inhibition” value is -15.8% (inactive) and the cell number change worked out at -19.7%.

On to `CCN(CC)S(=O)(=O)c1ccc2oc(C(=O)NCC3COc4ccccc4O3)c(C)c2c1` (configuration not stated), for which the Potency was 0.461 µM (active) and the cell number change was -14.2%.

With `COc1cccc(NC(=O)CSc2nnc3cc(C)nc(N)n23)c1`, the “lipid storage change, negative = inhibition” value was 17.2% (inactive) and the cell number change was determined as -13.7%.

With `CNC(=O)C(=O)Nc1cc2c3c(c1)CCN3C(=O)CC2`, the call was inactive.

Regarding `COc1cccc(N2C(N)=NC(N)=NC2(C)C)c1`, the “lipid storage change, negative = inhibition” value was -15.5% (inactive) and the cell number change was -1.01%.

For the compound `CC(C)(C)c1ccc(C2(C)NC(=O)N(CC(=O)NCc3cccs3)C2=O)cc1` (configuration not stated), the Potency was 5.17 µM (active) and the cell number change is 3.77%.

`C=CCNc1nc2c(c(=O)[nH]c(=O)n2C)n1CC(O)COc1ccc2ccccc2c1` (configuration not stated): the “lipid storage change, negative = inhibition” value was 9.91% (inactive) and the cell number change was determined as -2.59%.

For `CCOC(=O)CC(=O)CSc1nc2c(sc(=S)n2-c2ccccc2)c(=O)[nH]1`, the “lipid storage change, negative = inhibition” value was -9.14% (inactive) and the cell number change was found to be 3.4%.

`COCCNC(=O)c1cccc2c1-c1ccccc1C2=O`: the “lipid storage change, negative = inhibition” value is -7.63% (inactive) and the cell number change was -10.2%.

`COCCn1c(SCC(=O)Nc2cc(C)cc(C)c2)nc2ccccc2c1=O`: the Potency was 2.06 µM (active) and the cell number change is -20.8%.

For `Cc1occc1C(=O)N1CCN(S(C)(=O)=O)CC1`, the “lipid storage change, negative = inhibition” value was 1.26% (inactive) and the cell number change was 15.2%.

For the compound `COc1ccc(CC(=O)Nc2ccc(C(=O)Nc3ccccc3C(=O)O)cc2)cc1OC`, the “lipid storage change, negative = inhibition” value is 13.2% (inactive) and the cell number change came out at 17.1%.

As to `CC(C)c1ccc2c(c1)[C@H]1OCC[C@H]1[C@@H](c1cccs1)N2`, the “lipid storage change, negative = inhibition” value is 21% (inactive) and the cell number change was -7.55%.

As for `OC(COc1c(F)cc(Br)cc1F)CN1CCc2ccccc2C1` (configuration not stated), the “lipid storage change, negative = inhibition” value is 12.2% (inactive) and the cell number change is -1.04%.

In the case of `COc1ccc(NC(=S)NC(=O)C2CCC2)cc1`, the “lipid storage change, negative = inhibition” value was 15.8% (inactive) and the cell number change is -5.57%.

Take `COc1ccc(C(C)=O)cc1CSc1nnc(Nc2ccccc2C)s1`: the “lipid storage change, negative = inhibition” value is 22.8% (inactive).

As for `COc1ccc(OCCC(=O)OCC(=O)Nc2ccc(S(=O)(=O)N3CCOCC3)cc2)cc1`, the “lipid storage change, negative = inhibition” value was -12.5% (inactive) and the cell number change amounted to -18.9%.

On to `CCCCn1c(SCC(=O)N(C)C)nnc1-c1ccncc1`, for which the “lipid storage change, negative = inhibition” value was 11.4% (inactive) and the cell number change was 9.01%.

Regarding `CC(C)(C)C(=O)NCCN1CCN(C(=O)C(C)(C)C)CC1`, the “lipid storage change, negative = inhibition” value is 5.31% (inactive) and the cell number change was 3.18%.

With `CCC(C)(C)NC(=O)CN(Cc1ccc2c(c1)OCO2)C(=O)CCC(=O)Nc1ccccn1`, the “lipid storage change, negative = inhibition” value was -29.1% (inactive).

As to `NC(=O)CSc1cn(CCNC(=O)c2cccs2)c2ccccc12`, the “lipid storage change, negative = inhibition” value is 11.3% (inactive) and the cell number change came to 22.5%.

As for `CSc1ccc(S(=O)(=O)NC2CCCCC2)cc1`, the Potency is 23.1 µM (active) and the cell number change is 26.8%.

Take `c1ccc(-c2cn(C[C@H]3CC[C@@H]([C@@H]4CC[C@H](Cn5cc(-c6ccccc6)nn5)O4)O3)nn2)cc1`: the “lipid storage change, negative = inhibition” value is -0.0556% (inactive) and the cell number change was -7.49%.

`COc1cnc(-c2ccccc2)nc1Oc1ccccc1C`: the Potency is 5.17 µM (active) and the cell number change stood at -26.8%.

As to `COc1cccc(-c2nc3c(c(SCC(=O)N4CCOCC4)n2)Cc2c(CO)cnc(C)c2O3)c1`, the Potency was 0.651 µM (active).

As for `COc1ccc(CC(=O)NCC2COc3ccccc3O2)cc1` (configuration not stated), the “lipid storage change, negative = inhibition” value was -7.76% (inactive) and the cell number change was 0.718%.

In the case of `Cc1ccnc(NC(=O)c2ccc(N3C(=O)CCC3=O)cc2)c1`, the “lipid storage change, negative = inhibition” value is -7.96% (inactive) and the cell number change was -2.76%.

As for `CC(Oc1cc2oc(=O)c3c(c2cc1Cl)CCC3)C(=O)N1C[C@H]2C[C@@H](C1)c1cccc(=O)n1C2` (some centres not stated), the “lipid storage change, negative = inhibition” value was -5.06% (inactive) and the cell number change is 18.9%.

In the case of `O=C(CCC(=O)N1CCCC1)Nc1nnc(C(F)(F)F)s1`, the “lipid storage change, negative = inhibition” value is 18.1% (inactive) and the cell number change is 11.1%.

Consider `Cc1ccc(C(=O)N[C@H](C(=O)OCc2cc(=O)n3c(n2)sc2ccccc23)C(C)C)cc1`, for which the “lipid storage change, negative = inhibition” value was -0.413% (inactive) and the cell number change came out at -15.4%.

For the compound `COc1ccccc1/C=C/C1C(C(=O)OCC(C)C)=C(C)N=C2SCCC(=O)N21` (configuration not stated), the “lipid storage change, negative = inhibition” value was 3.95% (inactive) and the cell number change is 9.42%.

Turning to `O=C(Nc1ccccc1)OC(CN1CCCCC1)C(F)(F)F` (configuration not stated), the “lipid storage change, negative = inhibition” value is 7.04% (inactive) and the cell number change is -2.34%.

`COc1cccc(NC(=O)CN(C)C(=O)CSc2ccc3c(c2)OCCO3)c1`: the “lipid storage change, negative = inhibition” value is 18% (inactive) and the cell number change is 2.81%.

For the compound `CC(=O)Cc1cc(=O)c2c(C)cc(O)c(C3OC(CO)C(O)C(O)C3O)c2o1` (configuration not stated), the “lipid storage change, negative = inhibition” value is -1.85% (inactive) and the cell number change is -1.27%.

On to `CCC(=O)NC(=S)Nc1ccc(NC(=O)c2ccc(Br)o2)cc1`, for which the cell number change came to -10.2% and the lipid storage change, negative = inhibition was -15.2% [at 9.22 µM] (inactive).

For the origin of these results see PubChem BioAssay AID2685 (National Center for Advancing Translational Sciences (NCATS), 2010).
